The test system of assay [1] is Vero E6 infected with SARS-CoV-2. As to the kind of experiment: morphology score (similarity to uninfected cells); higher = more like uninfected cells. The settings on record: 24 h.
The test system is the same in assay [2]. As to the kind of experiment: SARS-CoV-2 infection rate relative to infected DMSO; higher = more infection, active = 60 or less. The settings on record: 24 h.

Where a name gives a salt, the structure may show the parent alone.

`C[N+](C)(C)CC#CCN1CCCC1=O` [oxotremorine-M] (10 µM) showed a morphology score in assay [1] of 0.0604. The SARS-CoV-2 infection rate in assay [2] is 89.5% (inactive).

Compound `O=C(O)c1ccc(OCCn2ccnc2)cc1` [dazoxiben] (10 µM) had a morphology score in assay [1] of 0.196. Besides, in assay [2], the SARS-CoV-2 infection rate was 99% (inactive).

As to `Cc1cccc(CN2CCN(C(c3ccccc3)c3ccc(Cl)cc3)CC2)c1` (stereo unspecified) [meclizine] (10 µM), in assay [1], the morphology score was 0.0755. In addition, the SARS-CoV-2 infection rate in assay [2] is 108% (inactive).

In assay [1], `CNC(=O)CN(CCN(CCN(CC(=O)[O-])CC(=O)NC)CC(=O)[O-])CC(=O)[O-].[Gd+3]` [gadodiamide] (10 µM) had a morphology score of -0.0219. Besides, the SARS-CoV-2 infection rate in assay [2] was 103% (inactive).

For `CC1(C)CC(Oc2ccc(-c3ccc(-c4cn[nH]c4)cc3O)nn2)CC(C)(C)N1` (10 µM), the morphology score in assay [1] was -0.373. Besides, in assay [2], the SARS-CoV-2 infection rate was 120% (inactive).

In turn, `Cc1nc2c(O)cccc2c(=O)[nH]1` (10 µM) returned a morphology score in assay [1] of -0.0261. Further, the SARS-CoV-2 infection rate in assay [2] is 114% (inactive).

In assay [1], `CCN1CCCC(OC(=O)C(c2ccccc2)c2ccccc2)C1` (stereo unspecified) [piperidolate] (10 µM) gave a morphology score of 0.17. For the same compound, in assay [2], the SARS-CoV-2 infection rate was 106% (inactive).

For `C[C@]12C=CC(=O)N[C@@H]1CC[C@@H]1[C@@H]2CC[C@]2(C)[C@@H](C(=O)Nc3cc(C(F)(F)F)ccc3C(F)(F)F)CC[C@@H]12` [dutasteride] (10 µM), the morphology score in assay [1] is 0.111. In assay [2], the SARS-CoV-2 infection rate is 111% (inactive).

Turning to `O=C(c1ccccc1)c1ccc2n1CCC2C(=O)O` (stereo unspecified) [ketorolac] (10 µM), the morphology score in assay [1] stood at 0.000781. Also, the SARS-CoV-2 infection rate in assay [2] is 107% (inactive).

In turn, `O=C(CCCCCN1C(=O)c2cccc3cccc(c23)C1=O)NO` [scriptaid] (10 µM) gave a morphology score in assay [1] of -0.255. Also, in assay [2], the SARS-CoV-2 infection rate was 120% (inactive).

In assay [1], `Cc1ccc(OC[C@@H](O)[C@H](C)NC(C)C)c2c1CCC2` (racemic) (10 µM) displayed a morphology score of -0.0205. Further, in assay [2], the SARS-CoV-2 infection rate is 110% (inactive).

In assay [1], `[O-][S+](c1ccccc1)c1ccc2nnnn2n1` (stereo unspecified) (0.833333 µM) gave a morphology score of 0.19. The SARS-CoV-2 infection rate in assay [2] is 85.5% (inactive).

Take `COC1CCN(c2cccc(-c3cc(NC(C)=O)nc(-n4nc(C)cc4C)n3)n2)CC1` (10 µM): in assay [1], the morphology score is -0.0121. Moreover, in assay [2], the SARS-CoV-2 infection rate was 104% (inactive).

`CC(=O)c1ccc(S(=O)(=O)NC(=O)NC2CCCCC2)cc1` [acetohexamide] (10 µM) returned a morphology score in assay [1] of 0.11. In addition, the SARS-CoV-2 infection rate in assay [2] was 100% (inactive).

On to `O=C1Nc2cc(Cl)c(Cl)cc2N2CCNC[C@H]12` (10 µM), for which the morphology score in assay [1] was 0.179. The SARS-CoV-2 infection rate in assay [2] is 108% (inactive).

Compound `C#C[C@]1(O)CC[C@H]2[C@@H]3CCC4=C(CCC(=O)C4)[C@H]3CC[C@@]21C` [noretynodrel] (10 µM) displayed a morphology score in assay [1] of 0.0184. The SARS-CoV-2 infection rate in assay [2] was 108% (inactive).

As for `C=CC[C@]1(O)CC[C@H]2[C@@H]3CCC4=CCCC[C@@H]4[C@H]3CC[C@@]21C` [allylestrenol] (10 µM), the morphology score in assay [1] was 0.0416. The SARS-CoV-2 infection rate in assay [2] was 92.5% (inactive).

In assay [1], `O=C(O)/C=C1\CCCc2ccccc2[C@H]1O` (racemic) (10 µM) registered a morphology score of 0.0116. Besides, the SARS-CoV-2 infection rate in assay [2] was 100% (inactive).

In assay [1], `NC(=O)c1ncn([C@@H]2O[C@H](CO)[C@@H](O)[C@H]2O)c1N` [acadesine] (10 µM) came in with a morphology score of 0.00261. Also, the SARS-CoV-2 infection rate in assay [2] was 98.5% (inactive).

With `C[C@]12CC[C@@H](O)C[C@H]1CC[C@@H]1[C@@H]2CC[C@]2(C)C(=O)CC[C@@H]12` [3-alpha-hydroxy-5-beta-androstan-17-one] (10 µM), the morphology score in assay [1] was 0.223. For the same compound, in assay [2], the SARS-CoV-2 infection rate is 102% (inactive).

As for `CN(Cc1cc(Br)cc(Br)c1N)C1CCCCC1` [bromhexine] (10 µM), the morphology score in assay [1] was -0.0228. For the same compound, the SARS-CoV-2 infection rate in assay [2] was 102% (inactive).

As to `Cc1nc2cnc3ccc(C#Cc4cccnc4)cc3c2n1-c1ccc(C(C)(C)C#N)cc1` (10 µM), the morphology score in assay [1] came to 0.114. Moreover, the SARS-CoV-2 infection rate in assay [2] is 109% (inactive).

For `CN(C(=O)c1c(O)c2ccccc2n(C)c1=O)c1ccccc1` [roquinimex] (10 µM), the morphology score in assay [1] is 0.211. Further, the SARS-CoV-2 infection rate in assay [2] is 94.5% (inactive).

In assay [1], `Cc1cc(/C=C/C#N)cc(C)c1Nc1ccnc(Nc2ccc(C#N)cc2)n1` [rilpivirine] (0.833333 µM) had a morphology score of 0.136. Further, the SARS-CoV-2 infection rate in assay [2] was 111% (inactive).

As for `Oc1ccc(O)cc1` [hydroquinone] (10 µM), the morphology score in assay [1] stood at 0.00582. In assay [2], the SARS-CoV-2 infection rate was 108% (inactive).

In assay [1], `COc1cc(C(=O)N2CCC(N3CCN(C)CC3)CC2)ccc1Nc1ncc2c(n1)N(C)c1ccccc1C(=O)N2C` (0.833333 µM) gave a morphology score of 0.0522. Further, the SARS-CoV-2 infection rate in assay [2] was 100% (inactive).

In assay [1], `CN1[C@@H]2CC[C@H]1C[C@@H](OC(=O)C(CO)c1ccccc1)C2` (stereo partly specified) (10 µM) returned a morphology score of -0.21. In addition, in assay [2], the SARS-CoV-2 infection rate is 106% (inactive).

In assay [1], `CC/C(=C(\c1ccc(O)cc1)c1ccc(OCCNC)cc1)c1ccccc1` [Endoxifen HCl] (10 µM) showed a morphology score of 0.817. Further, the SARS-CoV-2 infection rate in assay [2] was 26% (active).

Compound `CN1[C@@H]2CC[C@H]1C[C@@H](OC(=O)c1c[nH]c3ccccc13)C2` [tropisetron] (10 µM) came in with a morphology score in assay [1] of -0.0266. Further, the SARS-CoV-2 infection rate in assay [2] is 102% (inactive).

In assay [1], `CSc1nc2ccc3nc(NC(=O)C(c4ccccc4)c4ccccc4)sc3c2s1` (10 µM) gave a morphology score of 0.0833. Also, the SARS-CoV-2 infection rate in assay [2] was 94.5% (inactive).

`COCCOC(=O)C1=C(C)NC(C)=C(C(=O)OC(C)C)C1c1cccc([N+](=O)[O-])c1` (stereo unspecified) [nimodipine] (10 µM) gave a morphology score in assay [1] of 0.14. The SARS-CoV-2 infection rate in assay [2] was 92% (inactive).

`CC(C)(C)C(=O)CN1C(=O)[C@H](NC(=O)Nc2cccc(C(=O)O)c2)CN(C2CCCCC2)c2ccccc21` [nastorazepide] (10 µM) showed a morphology score in assay [1] of -0.0136. Also, in assay [2], the SARS-CoV-2 infection rate was 104% (inactive).

`CC(=O)NCCCCCC(=O)O` [acexamic-acid] (10 µM) came in with a morphology score in assay [1] of -0.0574. Moreover, in assay [2], the SARS-CoV-2 infection rate is 112% (inactive).

Source of the values: the supplement of paper PMC13380429.
